# From PubChem
# D2 PAM-1: potentiates the human D2 dopamine receptor allosterically; 0.23% of 360,000 active; P14416; potentiation, % (test concentration not listed); DiscoveRx D2 beta-arrestin cells, luminescence, 90 min; 100% = 57 uM dopamine signal; AID 624464; in the data active = potentiation above about 50%; inconclusive = mostly about 30% to 49%
# Target sequence (P14416 whole entry, looked up): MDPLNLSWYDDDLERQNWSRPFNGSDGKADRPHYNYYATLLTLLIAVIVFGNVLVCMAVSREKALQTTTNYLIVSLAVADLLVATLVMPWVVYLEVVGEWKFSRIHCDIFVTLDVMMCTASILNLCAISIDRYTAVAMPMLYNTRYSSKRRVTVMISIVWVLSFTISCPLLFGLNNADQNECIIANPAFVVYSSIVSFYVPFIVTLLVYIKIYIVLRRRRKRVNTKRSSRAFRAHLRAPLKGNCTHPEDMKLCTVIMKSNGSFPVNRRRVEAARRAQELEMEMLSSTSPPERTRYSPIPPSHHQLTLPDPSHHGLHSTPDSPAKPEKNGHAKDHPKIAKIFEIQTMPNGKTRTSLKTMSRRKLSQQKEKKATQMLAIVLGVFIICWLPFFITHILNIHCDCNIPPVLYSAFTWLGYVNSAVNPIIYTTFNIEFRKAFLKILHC
#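 D2 cells co-treated with compound plus 50 nM dopamine (EC20) for 90 min at 37 deg C to detect potentiation. Beta-arrestin recruitment was read as enzyme-fragment luminescence after 1 h at ambient temperature. Full response was set by 57 uM dopamine.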
# D2 antagonist: antagonists of human D2 dopamine receptor; 2% of 340,000 active; HEK293 TREx D2 cells, calcium flux, dopamine EC80; P14416; inhibition, % at 10 µM; in the data active = inhibition above about 30%; inactive = below that, where a call was filed; note: 0% is about no effect
#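 Compounds are added to dye-loaded, induced HEK293 T-REx cells coupled to calcium release via D2; after a 3 min kinetic read an EC80 dopamine stimulus is given and fluorescence is recorded for 3 more min.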
# D2 PAM-2: positively modulates the human D2 dopamine receptor allosterically; HEK293 T-REx D2, calcium flux, EC20 dopamine potentiation; potentiation, % at 10 µM; 0.34% of 340,000 active; AID 485347;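 active = potentiation over 3 SD above the plate norm, cut at about 30% in these data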; note: 0% is about no effect
#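 Primary screen. Calcium kinetics in induced HEK293 T-REx D2 cells: compound pre-addition 180 s, EC20 dopamine, 180 s more.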
# D2 ag-1: agonists of human D2 dopamine receptor (beta-arrestin). P14416. DiscoveRx PathHunter D2 beta-arrestin, luminescence, 90 min; 100% = 57 uM dopamine signal. activation, % (test concentration not listed). 0.084% of 360,000 active. AID 624465; in the data active = activation above about 40%; inconclusive = between about 15% and that limit
#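 Agonist mode: compounds alone added to overnight-plated D2 PathHunter cells for 90 min at 37 C, with 57 uM final dopamine (EC100) defining full response. Beta-arrestin recruitment detected by chemiluminescent reagent, read after 1 h at ambient temperature.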
# D2 ag-2: activates the human D2 dopamine receptor | P14416 | HEK293 T-REx D2 cells, calcium flux agonist mode | activation, % at 2 µM | 0.53% of 340,000 active | AID 485358;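 active = activation over 3 SD above normal in the single-dose calcium agonist read, cut at about 30% in these data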; note: 0% is about no effect
#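 Calcium-flux readout, 1 cycle/sec over 180 s following compound pin transfer, in inducible HEK293 Trex D2 cells (force-coupled); dopamine controls included. Positive calcium responses during this window marked compounds as potential agonists.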
# Active calls of the source: *; ? = inconclusive; . = not tested or not shown. Rows were chosen to be rich in hits. Some 2.4% of all compounds tested hit in one or more screens of this group.
SMILES,D2 PAM-1,D2 antagonist,D2 PAM-2,D2 ag-1,D2 ag-2
Oc1ccc(Cl)cc1C=Nc1ccccc1Br,-4.6,17.8,0.7,-3.9,0.7
COc1ccc(Nc2nc(C(=O)N3CCc4ccccc4C3)cs2)cc1,-6.4,81.5*,25.0,-5.1,-0.3
OCCC1CN(Cc2ccc(F)cc2Cl)CCN1CCc1ccccc1 (configuration not stated),-23.7,29.6,-17.5,3.4,0.4
CC1(C(=O)NS(=O)(=O)c2cccs2)CCN1C(=O)c1ccccc1CCc1ccccc1 (configuration not stated),6.0,.,.,-2.2,.
CCNC(=O)CC1C(=O)N(CC)C(=S)N1NC(=O)c1ccc(Cl)cc1 (configuration not stated),-7.5,-7.9,1.5,-2.4,0.2
O=C(NC(NC(=S)Nc1cccc(Cl)c1)C(Cl)(Cl)Cl)OCc1ccccc1 (configuration not stated),-26.0,77.9*,4.6,1.4,1.8
CCOC(=O)c1ccc(NC(=O)CC2Nc3ccccc3NC2=O)cc1 (configuration not stated),.,.,-3.4,.,-0.2
CCn1ncc(C2=NOC(C(=O)NCc3ccc(OC)cc3)C2)c1C (configuration not stated),-7.4,6.1,-17.4,1.6,31.0*
CC1(C)S[C@@H]2[C@H](NC(=O)C(C(=O)O)c3ccccc3)C(=O)N2[C@H]1C(=O)O (some centres not stated),5.2,32.8*,7.7,-5.8,1.2
COC(=O)COc1ccc2c(=O)c(Oc3ccccc3)c(C)oc2c1,-10.1,-10.3,37.5*,-2.0,0.3
COc1ccc(-c2nnc(NC(=O)C3=COCCO3)o2)cc1,-1.4,8.6,4.2,-0.4,-0.5
O=C(Cc1ccccc1)NN1C(=O)/C(=C/c2ccccc2C(=O)O)SC1=S,-3.6,30.7*,-1.9,-3.6,-0.8
Brc1cccc(OCCN2CCOCC2)c1,-71.7,2.4,-10.6,-5.5,0.7
COc1ccc(/C=C/C(=O)Nc2ccccc2C(=O)NCC(c2ccc(OC)cc2)N(C)C)cc1 (configuration not stated),-33.1,60.2*,.,0.4,-2.5
CC(NC(=O)Nc1ccc(O)cc1)(C(F)(F)F)C(F)(F)F,117.8*,-1.8,6.3,12.9,1.3
Cc1ccc(C(=O)OCC(=O)Nc2ccc(C)c(S(=O)(=O)N3CCCCC3)c2)o1,-11.4,.,.,-0.8,.
Cc1ccc(CCNC(=O)c2ccc(CSCc3ccc(C)cc3)o2)cc1,.,.,-30.5,.,1.3
COC(=O)C1=CO[C@@H](O[C@@H]2O[C@H](CO)[C@@H](O)[C@H](O)[C@H]2O)C2C(CO)=CCC12 (some centres not stated),-50.3,.,.,1.9,.
Clc1ccc(/C=C\c2nccc3c2[nH]c2ccccc23)cc1,-29.4,66.4*,-39.9,0.8,0.0
CCCC(=O)Nc1ccc(C(=O)Nc2ccc([N+](=O)[O-])cc2OC)cc1,-7.1,16.0,-7.8,3.1,-0.7
CCc1ccc(OCC(=O)N/N=C(\C)c2ccc(O)cc2O)cc1,-6.6,44.9*,-13.2,-3.7,-0.2
COc1ccc(C(=O)c2c(C(F)(F)F)oc3c2C(=O)c2ccccc2C3=O)cc1OC,?,30.6*,4.7,?,1.7
CN(C)CC/C=C1\c2ccccc2COc2ccccc21,-34.0,50.7*,-25.5,-4.9,1.4
CCOc1ccc(OCC)c(NC(=O)c2csc3c2CCCC3)c1,.,.,10.4,.,-0.5
COc1ccccc1N1CCN(C(=O)CSc2nnnn2C2CC2)CC1,-14.7,1.7,1.3,-1.8,0.7
SMILES,D2 PAM-1,D2 antagonist,D2 PAM-2,D2 ag-1,D2 ag-2
Cc1ccccc1OCC(=O)Nc1ccc(S(=O)(=O)N(Cc2ccccc2)c2ccccc2)cc1,.,.,6.7,.,2.6
COc1ccccc1CCNC(=O)C(=O)NCC1OCCN1S(=O)(=O)c1ccc(Cl)cc1 (configuration not stated),-5.0,36.3*,-3.0,-3.5,0.7
Cc1ccnc(NC(=O)c2ccc(S(=O)(=O)N3CCCCCC3)cc2)c1,10.2,-3.6,4.2,-4.4,-0.8
CCOc1ccc(C(c2c(O)cc(C)n(Cc3ccco3)c2=O)N2CCCCC2)cc1 (configuration not stated),.,.,10.8,.,0.0
CC(C)c1ccc(N2C(=O)/C(=C/N(C)C)SC2=S)cc1,-22.5,12.5,-2.9,-5.1,30.4*
COc1ccc(CCNC(=O)CC(Cc2ccc(C)cc2)C(=O)O)cc1OC (configuration not stated),-2.8,.,9.2,-0.5,.
Cc1c(O)ccc(NC(=O)/C=C/c2ccccc2)c1C,1.3,35.0*,-9.2,1.4,0.1
Cc1nn2c(=O)cc(CSc3nc4ccccc4[nH]3)nc2s1,-4.0,38.8*,14.9,-0.6,0.8
Nc1ccc2oc(-c3ccccn3)nc2c1,0.0,-2.5,50.0*,-3.5,0.1
CCN(CC)C(=O)c1cccc(NC(=O)c2cc(C3CC3)nc3c2cnn3C(C)C)c1,2.5,3.7,-13.4,-0.3,0.5
COc1ccc(-c2nc3ccccc3o2)cc1NC(=O)COc1ccc(C(C)(C)C)cc1,.,.,18.4,.,-1.9
Cc1ccc(S(=O)(=O)NCCC(=O)NC2CCCCCC2)cc1,-68.9,10.2,-1.3,0.7,-0.2
O=C(OCC(=O)N1CCCC1=O)c1ccc(O)cc1O,-8.2,4.0,0.8,-1.7,0.0
CCCCCCCC(=O)Oc1ccc(C(=O)Nc2cc(C)on2)cc1,-0.4,37.0*,-9.2,-0.4,-0.8
COc1ccc(Cl)cc1NC(=O)CN(C)C(=O)c1ccc(C)s1,-3.1,-0.6,3.0,-0.3,-0.5
CCOC1(OCC)C(c2ccc(Cl)cc2)C(C#N)(C#N)C1(OCC)OCC (configuration not stated),-7.5,38.5*,11.9,-2.9,1.1
Cc1cc(C)cc(C(=O)NCC(=O)OCN2C(=O)c3ccccc3C2=O)c1,-8.3,44.1*,-3.6,-3.7,0.1
CN(C)S(=O)(=O)c1cc(NC(=O)CNCc2ccc(F)cc2)ccc1Cl,-26.5,43.8*,-26.2,1.0,0.0
Cc1cccc(Cn2cc3c(=O)n(CC(=O)Nc4cccc(C)c4C)nc-3c3cc(F)ccc32)c1,.,.,-2.9,.,0.1
COc1ccccc1C/C(N)=N/OC(=O)c1cccc([N+](=O)[O-])c1C,136.3*,4.8,-0.9,?,-1.4
O=C(NCCCN1CCCC1=O)c1cc(NS(=O)(=O)c2ccc(F)cc2)cc(NS(=O)(=O)c2ccc(F)cc2)c1,-10.2,-1.2,-2.0,-1.2,0.2
CS(=O)(=O)c1ccc(NCC2CCCO2)c([N+](=O)[O-])c1 (configuration not stated),-9.2,-1.3,125.3*,-5.0,0.3
O=C(N/N=C/c1cccc(Br)c1)C1CC(=O)N(c2ccccc2)C1 (configuration not stated),-8.0,35.4*,-17.4,0.0,0.4
CCOC(=O)c1cc(NC(=O)c2ccccc2)c(=O)n2c1oc1ccc(Cl)cc12,.,.,.,.,-1.8
CC(C)(C)c1ccccc1OCCCCCNCCO,-16.1,50.4*,-30.2,-4.7,0.7
COc1ccccc1N1CCN(CC(O)COc2ccc3c(c2)CCC3)CC1 (configuration not stated),-33.6,80.2*,-19.5,1.6,23.2
CCN(CC)S(=O)(=O)c1cc(NC(=O)C2CCN(c3ncnc4sc(C)c(C)c34)CC2)ccc1Cl,-25.0,36.5*,-15.8,-0.9,-0.6
